Compounds with a hit are over-represented: about 1.3% of the library has one in this group of screens.
AMA1-RON2 inh: qHTS for Inhibitors of AMA1-RON; Towards Development of Antimalarial Drug Lead: Primary Screen; 0.2% of 360,000 active; AlphaScreen AMA1-biotinylated RON2 peptide binding; Potency, µM (doses to about 58.2 µM), for inactives: top-dose activity change, negative = inhibition, hits mostly inhibitors; AID 720542, 2013;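 further: potency means the concentration at half of the fitted maximal effect; 0% = vehicle wells and -100% = peptide control; nearly all actives have a fitted effect of over 45% in size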
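AMA1 (3D7) with his tag at 25 nM final met compounds first, then biotinylated RON2 peptide at 25 nM; detection used donor plus acceptor beads, 10 µg/mL apiece, read by AlphaScreen after 30 min at room temperature.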
SARS PLpro yeast-1: qHTS of Yeast-based Assay for SARS-CoV PLP | S. cerevisiae expressing SARS-CoV PLpro, growth rescue | Potency, µM (doses to about 32.9 µM), for the others: at the highest dose activity, positive = growth rescue, most hits filed as activators | 0.19% of 330,000 active | AID 485353, 2010; calls by dose curve; further: potency means the concentration at half of the fitted maximal effect; 0% is about no effect; nearly all actives have a fitted effect of over 55% in size
VACV Venus inh: qHTS for Stage-Specific Inhibitors of Vaccinia Orthopoxvirus: Venus Reporter Primary qHTS. Potency, µM (series often up to 36.5 µM), without a hit: at the top dose activity change, negative = inhibition, hits mostly inhibitors. 0.46% of 330,000 active. Vaccinia virus Venus reporter expression, fluorescence. AID 720580, 2013; calls by dose curve; tested in A549 cells; further: potency means the concentration at half of the fitted maximal effect; on the % scale 0 is the no-effect control and ±100 the full control effect; nearly all actives have a fitted effect of over 30% in size
AmpC inh detg: qHTS Inhibitors of AmpC Beta-Lactamase (assay with detergent); 0.041% of 370,000 active; P00811; Potency, µM (highest dose often 114 µM), for inactives: top-dose activity change, negative = inhibition, usual class: inhibitors; AmpC hydrolysis of nitrocefin, absorbance 480 nm, 0.01% Triton; AID 485294, 2010;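 further: potency means the concentration at half of the fitted maximal effect; 0% = no-compound wells and -100% = no-enzyme wells; nearly all actives have a fitted effect of over 25% in size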
Target sequence (P00811 whole entry, looked up): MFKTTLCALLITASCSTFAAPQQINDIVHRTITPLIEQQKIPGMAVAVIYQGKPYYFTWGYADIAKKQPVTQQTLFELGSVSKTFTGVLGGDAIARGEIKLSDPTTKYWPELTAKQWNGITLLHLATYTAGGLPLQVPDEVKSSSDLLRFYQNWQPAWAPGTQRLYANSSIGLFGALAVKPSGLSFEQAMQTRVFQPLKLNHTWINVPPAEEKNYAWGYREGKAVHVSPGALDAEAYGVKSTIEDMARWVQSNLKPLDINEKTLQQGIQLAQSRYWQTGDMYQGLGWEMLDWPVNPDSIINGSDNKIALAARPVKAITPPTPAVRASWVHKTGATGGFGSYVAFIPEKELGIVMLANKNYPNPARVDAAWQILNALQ
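AmpC (5.3 nM in the dispensed reagent) in 20 mM phosphate pH 7.0 with 0.01% (detergent screen) or 0.0001% Triton X-100 was preincubated with compounds for 15 min at room temperature. Nitrocefin was then added from an 800 uM solution, and hydrolysis was followed at 480 nm.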
AmpC no deterg: qHTS Inhibitors of AmpC Beta-Lactamase (assay without detergent) | P00811 | AmpC nitrocefin hydrolysis, absorbance 480 nm, 0.0001% Triton | Potency, µM (titrated, usually from 57.1 µM), inactives show at the top dose activity change, negative = inhibition, usual class: inhibitors | 0.52% of 330,000 active;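 further: potency means the concentration at half of the fitted maximal effect; plate controls were no compound for no effect and no enzyme for full effect; nearly all actives have a fitted effect of over 20% in size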
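AmpC (5.3 nM in the dispensed reagent) in 20 mM phosphate pH 7.0 with 0.01% (detergent screen) or 0.0001% Triton X-100 was preincubated with compounds for 15 min at room temperature. Nitrocefin was then added from an 800 uM solution, and hydrolysis was followed at 480 nm.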
Vaccinia mCherry: qHTS for Stage-Specific Inhibitors of Vaccinia Orthopoxvirus: mCherry Reporter Primary qHTS. Potency, µM (doses to about 36.5 µM), for the others: top-dose activity change, negative = inhibition, usual class: inhibitors. 0.63% of 310,000 active. Vaccinia virus mCherry reporter infection, fluorescence; calls by dose curve; tested in A549 cells; further: potency means the concentration at half of the fitted maximal effect; on the % scale 0 is the no-effect control and ±100 the full control effect; nearly all actives have a fitted effect of over 35% in size
SARS PLpro yeast-2: qHTS of Yeast-based Assay for SARS-CoV PLP: Hit Validation; shares compounds with SARS PLpro yeast-1; yeast expressing SARS-CoV PLpro, growth phenotype rescue; calls only; 19% of 1,000 active; AID 652038, 2013; call rule not given here
* marks the source's active call; other numbers are inactive results; i = inactive; ? = inconclusive; / = not tested or not shown; + = active, no number; [ ] = remark or other dose. Unless noted, the call rests on the fitted dose curve; in most records, active means well fitted curve in the direction sought with a large enough effect; inconclusive means small, poorly fitted or top-dose-only effect, or another doubt; inactive means no such curve, though single readings can be large; an effect the other way counts as inactive or inconclusive.

SMILES | AMA1-RON2 inh | SARS PLpro yeast-1 | VACV Venus inh | AmpC inh detg | AmpC no deterg | Vaccinia mCherry | SARS PLpro yeast-2
CC(=O)NC(NC(=S)Nc1ccc(N=Nc2ccccc2C)cc1C)C(Cl)(Cl)Cl (stereo not given) | -6.8% | -1.9% | -17.0% | -8.8% | -14.4% | i | /
Cc1cc(=O)[nH]c(N/N=C/c2ccccn2)n1 | -41.6% | ? | ? | -6.5% | -2.9% | ? | i
CCNc1ccc(/C=C/c2ccnc3ccccc23)cc1 | / | / | 15.4% | / | / | -14.2% | /
CCCN(CC(=O)Nc1ccc(C)cc1Br)CC(=O)Nc1ccc(F)c(F)c1F | 88.9% | ? | -18.0% | -6.3% | 42.7% | -1.4% | i
CS(=O)(=O)n1nc(-c2ccc(Cl)cc2)nc1N | 8.6% | -0.1% | -10.0% | 4.4% | -9.4% | i | /
Cc1cc(C)cc(C(=O)N(c2ccccn2)C(C)c2ccco2)c1 (stereo not given) | 6.4% | ? | / | 1.2% | 10.6% | / | i
Cc1cc(NC(c2ccc(Cl)cc2)c2ccc3cccnc3c2O)no1 (stereo not given) | -29.5% | ? | ? | -0.4% | 4.47µM* | / | i
CCCC(=O)NC(c1ccccc1Cl)c1ccc2cccnc2c1O (stereo not given) | 47.0% | 2.24µM* | ? | -3.8% | -25.6% | 1µM* | +
O=C(Nc1ccon1)c1cc(-c2ccccc2)nc2ccccc12 | -3.3% | 2.8% | -10.5% | -10.3% | -32.5% | / | /
C/C(=N\NC(=O)c1cc(-c2cccnc2)nc2ccccc12)c1ccc(O)cc1O | 65.7% | ? | ? | -4.2% | -10.6% | 11.2µM* | i
O=C(CSc1nc2ccccc2c(=O)n1CCCN1CCOCC1)Nc1ccccc1OC(F)F | -18.2% | 2.82µM* | -15.4% | / | 190.7% | i | i
CCC(=O)NC(c1ccc(C)cc1)c1ccc2cccnc2c1O (stereo not given) | -48.5% | ? | ? | -1.0% | -19.8% | ? | i
CC(=O)NC(c1ccco1)c1ccc2cccnc2c1O (stereo not given) | ? | ? | ? | ? | -22.8% | / | +
CCC1CN(CCNC(=O)c2scc3c2OCCO3)Cc2cc(OC)ccc2O1 (stereo not given) | / | / | -1.5% | / | / | -10.5% | /
CC(=O)NCCc1cc2ccc(C)cc2[nH]c1=O | 7.5% | ? | -7.4% | -6.7% | -18.3% | -9.6% | i
COc1ccc(C)cc1S(=O)(=O)Nc1ccc(F)cc1 | 0.1% | ? | -3.1% | -2.7% | -12.9% | -14.0% | i
CC(=O)c1ccc(F)c(-c2cc(C)cc3c2OC(CNC(=O)c2cccnc2)C3)c1 (stereo not given) | / | / | -14.5% | / | / | -14.1% | /
Clc1ccc(CNC23CN4CN(CN(C4)C2)C3)c(Cl)c1 | 12.2% | ? | -9.6% | 1.0% | -12.6% | i | i
COc1ccc(-c2cnc(C(O)c3ccccc3)[nH]2)cc1 (stereo not given) | 3.9% | / | 1.6% | / | / | 10.8% | /
O=C(Cc1cnn(-c2ccccc2)c1)c1ccc(O)c(O)c1O | -2.3% | ? | 3.0% | -0.4% | -54.8% | -15.0% | i
CNc1ccc(C(=O)c2ccccc2C(=O)O)cc1[N+](=O)[O-] | 0.0% | 0.8% | -1.8% | -3.0% | -12.0% | -6.9% | /
Cc1csc(SCC(=O)N2CCOc3ccc(C(O)C4CCCCC4)cc3C2)n1 (stereo not given) | / | / | -10.7% | / | / | -4.7% | /
CCOC(=O)c1oc2ccccc2c1CN1CCN(C(=O)c2ccccc2)CC1 | 0.8% | 3.55µM* | -10.2% | ? | 104.7% | -13.3% | i
